# Source: PubChem BioAssay AID504375 (National Center for Advancing Translational Sciences (NCATS), 2011)
# About 25 (2%) of roughly 1,600 compounds were called active. Entries that show only a call come without a potency. About 7% were inconclusive and are not listed. Calls follow the shape of the dose curve; as a rule, active = well fitted inhibition curve with a large enough effect; inconclusive = small, poorly fitted or top-dose-only effect, or effect the other way; inactive = no such curve, though single readings can be large or run the other way. Many of the other results were omitted from the sample, so actives are more common in it than they were.
# Biological target: Runt-related transcription factor 1 (Homo sapiens) + Core-binding factor subunit beta (Homo sapiens) (UniProt Q01196+Q13951)
# Sequence (Q01196 whole entry, looked up): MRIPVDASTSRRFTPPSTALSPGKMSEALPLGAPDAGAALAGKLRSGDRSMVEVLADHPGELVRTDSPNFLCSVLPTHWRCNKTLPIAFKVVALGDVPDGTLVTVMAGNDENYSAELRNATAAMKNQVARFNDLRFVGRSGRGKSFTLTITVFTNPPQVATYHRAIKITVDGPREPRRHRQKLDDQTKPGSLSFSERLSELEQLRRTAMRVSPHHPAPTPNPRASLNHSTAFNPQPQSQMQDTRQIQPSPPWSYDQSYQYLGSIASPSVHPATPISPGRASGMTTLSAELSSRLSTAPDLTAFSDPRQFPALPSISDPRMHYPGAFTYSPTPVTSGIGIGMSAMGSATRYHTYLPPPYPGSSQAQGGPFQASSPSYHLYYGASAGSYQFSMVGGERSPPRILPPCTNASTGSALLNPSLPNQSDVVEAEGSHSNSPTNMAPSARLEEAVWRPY
# Sequence (Q13951 whole entry, looked up): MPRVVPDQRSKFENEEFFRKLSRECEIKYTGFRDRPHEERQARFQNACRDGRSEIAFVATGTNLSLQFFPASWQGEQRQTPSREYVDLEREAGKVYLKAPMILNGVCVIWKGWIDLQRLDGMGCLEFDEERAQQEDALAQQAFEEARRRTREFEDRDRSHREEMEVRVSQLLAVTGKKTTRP
# Test: qHTS Assay for Compounds Blocking the Interaction Between CBF-beta and RUNX1 for the Treatment of Acute Myeloid Leukemia: Hit Validation with Orthogonal Assay
# Conditions: CBFbeta-RUNX1 binding orthogonal assay, biochemical; series mostly up to 41 µM
# Method in brief: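 This is an orthogonal TR-FRET assay. His6-CBF-beta and biotin-RUNX1 (30 nM each) were preincubated with compound for 30 min, then Tb-anti-His antibody (0.44 ng) and streptavidin-XL665 (5 nM) were added. The signal was read after 90 min.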
# Potency is read from the fitted curve at half-maximal effect.
row,SMILES,Potency
1,S=c1[nH]nc([C@@H]2C[C@H]2c2ccccc2)n1-c1ccccc1Cl,inactive
2,Cc1onc(-c2ccccc2)c1C(=O)NNC(=S)NC(=O)c1ccc2c(c1)OCO2,inactive
3,COc1cccc(N/C(=N/C(=S)Nc2ccc(C)cc2C)Nc2nc(C)cc(C)n2)c1,inactive
4,CCCc1cc(=O)oc2c(CN(CC)CC)c(O)c(Cl)cc12,inactive
5,COc1ccc(OS(=O)(=O)c2c(C)noc2C)cc1,inactive
6,COc1ccc(/C=N/NC(=O)c2ccc(Br)cc2)cc1CN1CCOCC1,inactive
7,CN(C(=O)C(Cl)Cl)C1CC2C=CC1C2 (stereo not given),inactive
8,O=C(O)C[C@@H]1C(=O)O[C@@H]2C(COC(=O)c3cc(O)c(O)c(O)c3)O[C@@H](OC(=O)c3cc(O)c(O)c(O)c3)[C@@H](OC(=O)c3cc(O)c(O)c4c3[C@H]1[C@H](O)C(=O)O4)[C@H]2OC(=O)c1cc(O)c(O)c(O)c1 (stereo not given in full),0.0891 µM (active)
9,O=C(NC(=S)Nc1ccccc1N1CCCC1)c1ccco1,inactive
10,COC(=O)[C@@H](NC(=O)NC1CCCCC1C)C(C)C (stereo not given in full),inactive
11,O=C(O)C1=CC(=C(c2ccc(O)c(C(=O)O)c2)c2ccc(O)c(C(=O)O)c2)C=CC1=O,7.94 µM (active)
12,Cc1nc2ccc(NC(=S)N3CCOCC3)cc2nc1C,12.6 µM (active)
13,C/C(=N\O)C1CC(CC(=O)O)C1(C)C (stereo not given),inactive
14,Cn1nc(-c2ccccc2)cc1NS(=O)(=O)c1ccccc1,inactive
15,CN(C)c1cc(-c2ccc([N+](=O)[O-])cc2)oc(=O)c1Cl,inactive
16,CCCCc1c(C)nc(N2CCCC2)[nH]c1=O,inactive
17,Cc1nnc(NC(=O)c2ccccc2NC(=O)c2ccccc2)s1,inactive
18,COCc1cc(=O)n2[nH]c(C(C)(C)C)cc2n1,inactive
19,Cc1cc(C)c2c(N)c(-c3nnc(SCc4ccc(Cl)cc4)n3C)sc2n1,inactive
20,CCN(CC)S(=O)(=O)c1cccc(NC2=NCCCCC2)c1,inactive
21,CSc1cccc(NC(=O)Nc2ccccc2C(N)=O)c1,inactive
22,CCCCC(=O)Nc1ccc(NC(=S)NC(=O)c2ccco2)cc1OC,inactive
23,CC(=O)Nc1ccc(NS(=O)(=O)c2ccc(C)cc2)cc1[N+](=O)[O-],inactive
24,Cc1cc(NC(=O)CN2CCOCC2)n(-c2ccccc2)n1,inactive
25,Oc1cccc(O)c1O,0.888 µM (active)

row,SMILES,Potency
1,Cc1nc2c(c(=O)c3ccccc3n2C)c(=O)n1-c1ccccc1,inactive
2,CCN1C/C(=C/c2cccs2)c2nc3ccccc3c(C(=O)O)c2C1,inactive
3,CC(C)(O)P(=O)(O)CCc1ccccc1,inactive
4,COc1ccc(NS(=O)(=O)c2ccc(Cl)s2)cn1,inactive
5,O=C(O)C1Nc2c(O)cccc2C2C=CCC12 (stereo not given),3.55 µM (active)
6,O=C(O)c1ccccc1C(=O)Nc1ccc(-n2ccc(C(F)(F)F)n2)cc1,inactive
7,CN(C)c1ccc(NC(=O)Nc2csc3ccccc23)cc1,inactive
8,CN1c2ccccc2C(=O)/C(=C\Nc2ccc(F)cc2)S1(=O)=O,inactive
9,CCc1sc(N)nc1-c1ccccc1,inactive
10,CN1C2CCC1CC(NC(=O)c1ccc(Cl)cc1)C2 (stereo not given),inactive
11,NC(Cc1ccc(O)c(O)c1)C(=O)O (stereo not given),0.891 µM (active)
12,CC(C)NC(=O)NNC(=O)Cn1nnc(-c2cccc(Cl)c2Cl)n1,inactive
13,O=C(NNC(=S)Nc1ccccc1C(F)(F)F)C1CC1,inactive
14,CSCC[C@H](NC(=O)OC(C)(C)C)C(=O)N/N=C/c1cccc2nccnc12,inactive
15,CC1CCC2(CC1)NC(=S)N(C(C)(C)C)N2 (stereo not given),inactive
16,CN1CCN(C(=O)C23CC4CC(C)(CC(C)(C4)C2)C3)CC1,inactive
17,CC(=O)Oc1ccc(C(=O)Nc2cccc(-c3nnc(-c4ccco4)o3)c2)cc1,inactive
18,Cc1cc(C)c(OCC(=O)N(Cc2ccc(N(C)C)cc2)C2CCS(=O)(=O)C2)c(C)c1 (stereo not given),inactive
19,O=c1c(O)cccc2cc(O)c(O)c(O)c12,1.26 µM (active)
20,COc1cc(NCc2ccccc2O)c2ncccc2c1,inactive
21,COc1cccc(/C=N/n2nnnc2N)c1,inactive
22,NC(=O)c1ccc(NC(=O)COC(=O)/C=C/c2ccc3c(c2)OCO3)cc1,inactive
23,O=C(Nc1ccc2ccccc2c1)c1ccc(Cl)cc1Cl,inactive
24,COc1ccccc1N1C(=O)[C@@H]2[C@H](C1=O)[C@H](C(=O)c1ccc(OC(C)=O)cc1)N1N=CC=C[C@@H]21,inactive
25,C=CCNC(=S)NCC,inactive

row,SMILES,Potency
1,CC(C)(C)NC(=O)c1cccc2c1C(=O)c1ccccc1-2,inactive
2,Cc1cc(-c2ccccc2C(=O)Nc2ccccc2O)on1,inactive
3,COc1cc(/C=N\NC(=O)CNC(=O)C(c2ccccc2)c2ccccc2)ccc1O,inactive
4,O=C(NN1C(=O)C2CCCCC2C1=O)c1ccco1 (stereo not given),inactive
5,NS(=O)(=O)c1ccc(Sc2ccccn2)c([N+](=O)[O-])c1,inactive
6,CC(=O)N1N=C2c3ccccc3CCC2C1c1cccs1 (stereo not given),inactive
7,CC(C)Nc1cc(C(C)(C)C)nc2c(-c3ccccc3)cnn12,inactive
8,COCCn1c(-c2ccc(Br)cc2)nc2oc3cc(OC)ccc3c(=O)c2c1=O,inactive
9,Cc1onc(-c2ccccc2)c1C(=O)NC(=S)NNC(=O)c1ccco1,inactive
10,O=[N+]([O-])c1cc(Cl)cc(/C=N/NC(=S)Nc2ccc(S(=O)(=O)N3CCOCC3)cc2)c1O,inactive
11,Fc1c(CSC(=S)N2CCOCC2)cccc1CSC(=S)N1CCOCC1,inactive
12,CCN(CC)S(=O)(=O)c1ccc(/C=C/C(=O)Nc2ccc(N3CCOCC3)cc2)cc1,inactive
13,COc1ccc(/C=C/C(=O)Oc2cc(O)cc(O)c2)cc1,inactive
14,O=C(Nc1ccc(Cl)cc1)N1CCCC(Cn2cccc2)C1 (stereo not given),inactive
15,CCN(CC)c1ccc(/C=N/N2CCN(Cc3ccccc3Cl)CC2)c(O)c1,inactive
16,CC(C)c1nc2oc3c(N(C)CCO)ncnc3c2c2c1CCC2,inactive
17,COc1ccccc1/C=C/C=N/n1c(-c2ccccn2)n[nH]c1=S,inactive
18,Cc1cc(=O)n2[nH]c(CCC(=O)O)nc2n1,inactive
19,O=C(/C=C/c1cn(CC(O)CN2CCCCC2)c2ccccc12)c1ccccc1 (stereo not given),inactive
20,COC(=O)c1ccccc1N=Nc1c(C)noc1C,inactive
21,CCC(=O)Nc1cccc(C(=O)OC)c1,inactive
22,O=C(CCl)NCCCN(C(=O)C(Cl)Cl)c1ccc([N+](=O)[O-])cc1,inactive
23,CN(C)S(=O)(=O)c1ccc(Cl)c(NC(=O)CN2CCN(Cc3ccc4c(c3)OCO4)CC2)c1,inactive
24,CCCNC(=S)Nc1ccccc1,inactive
25,CCCCCc1ccc(S(=O)(=O)Nc2cc(C)ccn2)cc1,inactive
